Compounds with a hit are over-represented: about 2.2% of the library has one in this group of screens.
AI-2 QS mod: modulates the Vibrio harveyi AI-2 quorum sensing system. Vibrio harveyi JMH597 AI-2 luminescence/OD600 ratio, 9 h; active compounds read low; strain lacks LuxN and CqsS sensors; 0 = neutral-control median. activity change, % at 7.5 µM. actives 0.4% (n = 300,000); in the data active = activity change below about -75%, passing the limit was not always enough; inconclusive = no clear call, values can overlap the other calls;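 note: luminescence divided by OD600 gain over 9 h not by final OD600 alone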
VLA-4 inh: inhibition in a human VLA-4 binding assay; P13612; VLA-4 expressing cells, ligand binding flow cytometry; inhibition, % (about 7 µM as worked out from the volumes in the protocol); actives 0.2% (n = 330,000); AID 2557; in the data active = inhibition above about 50%
Target sequence (P13612 whole entry, looked up): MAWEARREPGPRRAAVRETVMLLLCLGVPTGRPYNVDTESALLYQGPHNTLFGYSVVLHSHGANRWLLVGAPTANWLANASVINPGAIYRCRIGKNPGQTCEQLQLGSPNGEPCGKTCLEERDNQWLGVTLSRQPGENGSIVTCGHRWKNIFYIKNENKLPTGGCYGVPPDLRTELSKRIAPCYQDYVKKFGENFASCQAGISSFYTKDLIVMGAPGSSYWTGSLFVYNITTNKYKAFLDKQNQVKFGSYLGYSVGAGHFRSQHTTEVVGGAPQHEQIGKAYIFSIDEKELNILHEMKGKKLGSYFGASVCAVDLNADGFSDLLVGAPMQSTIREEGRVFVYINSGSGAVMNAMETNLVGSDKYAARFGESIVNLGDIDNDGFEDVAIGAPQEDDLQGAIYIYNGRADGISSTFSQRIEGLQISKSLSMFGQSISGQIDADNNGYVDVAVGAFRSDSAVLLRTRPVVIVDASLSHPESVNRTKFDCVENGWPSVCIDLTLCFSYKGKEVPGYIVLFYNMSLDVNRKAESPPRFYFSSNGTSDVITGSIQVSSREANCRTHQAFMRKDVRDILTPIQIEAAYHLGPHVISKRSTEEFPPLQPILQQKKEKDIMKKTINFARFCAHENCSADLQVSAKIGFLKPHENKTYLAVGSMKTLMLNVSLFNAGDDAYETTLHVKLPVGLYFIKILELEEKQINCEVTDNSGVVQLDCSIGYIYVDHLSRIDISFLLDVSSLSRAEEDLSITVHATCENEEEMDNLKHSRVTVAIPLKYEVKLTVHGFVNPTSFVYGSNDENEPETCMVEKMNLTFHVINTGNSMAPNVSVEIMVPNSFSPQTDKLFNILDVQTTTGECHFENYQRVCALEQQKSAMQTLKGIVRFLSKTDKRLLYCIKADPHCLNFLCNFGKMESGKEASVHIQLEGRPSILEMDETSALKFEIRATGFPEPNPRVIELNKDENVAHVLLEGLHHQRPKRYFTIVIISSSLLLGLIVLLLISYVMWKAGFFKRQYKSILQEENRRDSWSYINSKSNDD
CHT inh: inhibits the human high affinity choline transporter; Q9GZV3; CHT-expressing cells, membrane potential dye, choline response; active compounds read low; B-score at 10 µM; actives 0.86% (n = 310,000); AID 488975;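 active = B-score over 3 SD under the library average, and starting fluorescence ratio not unusually high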;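 note: choline stimulus applied at its EC90 after an EC20 pre-addition; B-score computed on integrated fluorescence ratio after choline addition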
Platelet DG rel: platelet dense granule release activity | human platelet-rich plasma, SFLLRN dense granule ATP release, luminescence | inhibition, %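 (compounds screened at 7.5 µM in platelet-rich plasma)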 | actives 0.22% (n = 300,000) | AID 1663;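 active = mean replicate score, as percent of positive control, at or above 50; inconclusive = mean below 50 but at least one replicate at or above 50; inactive = mean and every replicate below 50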
HIF activator: HIF pathway transcriptional activation; AID 1910; U2OS HRE-luciferase reporter, luminescence; normalized: DMSO 0%, desferrioxamine 100%; activation, % at 7.5 µM (by protocol); actives 0.32% (n = 300,000);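 active = mean activation of at least 10% of the iron chelator positive control signal, with at least half of replicates also reaching 10%; inconclusive = mean and replicate majority disagree about reaching 10%; inactive = mean and most replicates under 10%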
CHT PAM: human CHT allosteric activation. Q9GZV3. CHT-expressing cells, membrane potential dye, choline EC20; active compounds read high; LV-AA mutant CHT in HEK293 cells. B-score at 10 µM. actives 0.49% (n = 310,000). AID 488977;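 active = initial fluorescence not abnormally high and integrated response B-score, plate-corrected, over 3 SD above library mean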
CHT act confirm: confirmation of human choline transporter (CHT) activators | shares compounds with CHT PAM | CHT-expressing cells, membrane potential dye fluorescence (FDSS); % of choline EC20–EC90 response window; HEK293 expressing CHT LV-AA mutant; choline added at its EC20 | activation, % at 10 µM | actives 91% (n = 2,500) | AID 504833;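 active = primary screen active, with duplicate mean activation above negative control mean plus 3 SD, cut at about 11% in these data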
HEK293 MP dye: CHT activator counter-screen hit in parental HEK293 cells. actives 62% (n = 2,500). shares compounds with CHT PAM. AID 623908. ratio readout change at 10 µM, hits read low. membrane potential dye fluorescence (FDSS); measured after EC20 choline addition;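 active = duplicate-averaged ratio beyond 3 SD from buffer wells, up or down, though filed actives are nearly all decreases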
Large screens that a line does not name were inactive (follow-up assays come after a bar, where shown).

Cn1nnc2cc(C(=O)Nc3cccnc3)ccc21	CHT PAM 6.7 | CHT act confirm 52 | HEK293 MP dye -34
Cc1cc(=O)c2c([nH]1)c(C)cc1[nH]c(C)c(C)c12	none (no result: AI-2 QS mod, CHT inh, Platelet DG rel, HIF activator, CHT PAM)
Cc1sc2cc(-c3cccc([N+](=O)[O-])c3)c(-c3cccc([N+](=O)[O-])c3)c[n+]2c1C	CHT PAM 8.37 | CHT act confirm 56.1 | HEK293 MP dye -88.4
Cc1ccc(S(=O)(=O)NNC(=O)c2ccoc2C)cc1	none
CCCCCN1C2=NCCN2c2ccccc21	none (no result: AI-2 QS mod) | CHT act confirm 34.1 | HEK293 MP dye -31
CC(=O)Oc1ccc(N(C(C)=O)S(=O)(=O)c2ccc(C)cc2)c2ccccc12	none
COc1ccc([N+](=O)[O-])cc1N(CC(O)CN(CC(C)C)CC(C)C)S(=O)(=O)c1ccccc1 (stereo not drawn)	CHT PAM 13 | CHT act confirm 42 | HEK293 MP dye inactive
COc1ccc2nc(N(CCN(C)C)C(=O)/C=C/c3cccs3)sc2c1	CHT PAM 7.2 (no result: HIF activator) | CHT act confirm 35 | HEK293 MP dye -32
c1ccc(CCn2nnnc2CN2CCCc3ccccc32)cc1	CHT PAM 7.3 (no result: Platelet DG rel) | CHT act confirm inactive | HEK293 MP dye inactive
O=C(NCc1ccco1)/C(=C/C=C/c1ccccc1)NC(=O)c1ccco1	none
CCN(CC)c1ccc(-c2nc3cnccc3n2C)cc1	CHT PAM 10 | CHT act confirm 33 | HEK293 MP dye -49
O=C(Nc1nnc(-c2ccccn2)o1)c1cccc(Cl)c1	none
CCCCn1c(N)c(N(CC(C)C)C(=O)C2=NN(c3cc(C)ccc3C)C(=O)CC2)c(=O)[nH]c1=O	none
COc1ccc(CCNC(=O)CSc2n[nH]c(N)n2)cc1OC	none
CN(C)Cc1cc(C(C)(C)c2cc(CN(C)C)c(O)c(CN(C)C)c2)cc(CN(C)C)c1O	CHT PAM 8.3 (no result: AI-2 QS mod, Platelet DG rel, HIF activator) | CHT act confirm 52 | HEK293 MP dye -58
COc1cccc(C(=O)N2CCC(n3nccc3NC(=O)C(OC)c3ccccc3)CC2)c1 (stereo not drawn)	none
CCOC(=O)c1c(N)n(C2CC(C)(C)NC(C)(C)C2)c2nc3ccccc3nc12	CHT PAM 6.69 | CHT act confirm 57.3 | HEK293 MP dye -71.8
Cc1cnn(-c2cc(N/N=C/c3ccccc3F)ncn2)c1	none
Cc1[nH][nH]c(=O)c1C	none (no result: AI-2 QS mod, CHT inh, Platelet DG rel, HIF activator, CHT PAM)
O=c1[nH]c(N2CCN(Cc3ccccc3)CC2)nc2c1CCC2	none
Cc1cc(NC(=O)CSc2ccc3nnc(-c4ccccc4)n3n2)no1	CHT PAM 7.1 | CHT act confirm 48 | HEK293 MP dye -32
O=C(CNC(=O)C1CCCCC1)NC1CCCCC1	none
CN1CCCCc2c1nc1ccccc1c2N (tested in a mixture with another compound)	CHT PAM 8.6 | CHT act confirm 23 | HEK293 MP dye -48
Cc1cnc(NC(=O)Cc2ccc(C)c(C)c2)s1	none
CCOc1cc(/C=C/c2cccc[n+]2C)ccc1O	CHT PAM 6.9 | CHT act confirm 48 | HEK293 MP dye -31
CCOC(=O)c1cc2c(ccc3nc(C)c(C)c32)[nH]c1C	none
CCN1CCN(c2nc3c(c(=O)[nH]c(=O)n3C)n2CCCSc2ncccn2)CC1	CHT PAM 7.5 | CHT act confirm 50 | HEK293 MP dye -55
Cc1ccccc1C(=O)NCC(c1ccco1)N1CCc2ccccc2C1 (stereo not drawn)	none | CHT act confirm inactive | HEK293 MP dye inactive
CN(C)S(=O)(=O)N1CCC(Oc2ccc(C(=O)N3C[C@@H]4CCC[C@H]3C4)cc2)CC1	none
COc1ccc(Cn2ccnc2SCC(=O)Nc2cccc(NC(C)=O)c2)cc1	none
COc1cc2c(cc1OC)C(c1ccc(Cl)cc1)=NCC2	none | CHT act confirm 63 | HEK293 MP dye -79
COc1cccc(CN2CCC(N(CCc3ccccc3)Cc3ccccc3)CC2)c1OC	HIF activator 581.5, CHT PAM 10 | CHT act confirm 33.9 | HEK293 MP dye inactive
O=C(CSc1ccc2nnc(-c3ccccn3)n2n1)N1CCOCC1	none | CHT act confirm 42 | HEK293 MP dye -36
CC(=O)n1cc(/C=N/NC(=O)c2ccc([N+](=O)[O-])cc2)c2ccccc21	none
CCCCn1c(N2CCC(Cc3ccccc3)CC2)nc2c1c(=O)[nH]c(=O)n2C	none | CHT act confirm 19 | HEK293 MP dye inactive
CCCSc1nc2ccsc2c(=O)n1CC	none
CCCC(c1nnnn1C(C)(C)CC)N1CCN(C2CCCC2)CC1 (stereo not drawn)	CHT PAM 8.4 (no result: AI-2 QS mod, Platelet DG rel, HIF activator) | CHT act confirm 51 | HEK293 MP dye inactive
Cc1cccc(Nc2ccncc2S(N)(=O)=O)c1	none
CC[n+]1c(/C=C/N(C)c2ccccc2)oc2ccc(F)cc21	none | CHT act confirm 30 | HEK293 MP dye -39
COc1ccc(Cl)cc1NC(=O)CN(C)C(=O)c1cc(-c2ccncc2)nc2ccccc12	CHT PAM 7.8 | CHT act confirm 49 | HEK293 MP dye inactive
CCOC(=O)N1CCN(c2c(NCc3ccc(F)cc3)c(=O)c2=O)CC1	none | CHT act confirm inactive | HEK293 MP dye inactive
CCCCC[n+]1ccn(-c2nc3ccccc3nc2[N-]S(=O)(=O)c2ccccc2)c1	none
CN1CCN(c2nc(N3CCN(CCO)CC3)nc3ccccc23)CC1	CHT PAM 11 (no result: Platelet DG rel) | CHT act confirm 37 | HEK293 MP dye -102
